Broadly, the inhibition is the relative decrease from the control value, in per cent.

Consider 14 molecules from PubChem BioAssay.

Calls of active or inactive are those of the source.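 The calls were made as follows, unless noted: active = visual image review flags a hit and inhibition of aggregation exceeds 20%; inconclusive = visual hit but inhibition at or below 20%; inactive = no hit on visual image review.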

Test [1] can be described thus: inhibitors of TNFa-induced NFkB p65 translocation, primary screen, imaging, HUVEC, MLSMR starter and 10KST1 sets (AID 438;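 active = inhibition above 20% together with a positive visual image hit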;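 also: compound added about 3h40 before a 20 min TNFalpha stimulation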;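 as to inhibition: signal is the nuclear over cytoplasmic p65 intensity ratio per well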). The note with it: HUVEC TNFa-induced p65 nuclear translocation; cell count: measured here: nuclei count (cytotoxicity indicator), at 2.08 µM; inhibition: at 2 µM, stronger effect = higher value, 0% TNFa-plus-vehicle, 100% no-TNFa wells.
Test [2] in a line: reduction of polyQ htt aggregates in cells – imaging, exon1htt(103Q)mCFP cells, high-content imaging, primary screen (AID 483).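 Also: compound exposure lasted 3 days before fixation.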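 As to nuclei count: percent of the per-plate median nuclei count of sample wells.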 The note with it: exon1htt(103Q)mCFP cell line, aggregate imaging, at 2 µM; inhibition of aggregation: stronger effect = higher value; nuclei count: measured here: cell count, toxicity.
The nature of test [3]: endothelial E-selectin expression blockers – imaging, HUVEC, immunofluorescence, MLSMR starter and 10KST1 sets, primary screen (AID 487;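 active = visually confirmed hit in the image check and inhibition above 20%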;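 as to inhibition: signal is fraction of cell area covered by stained E-selectin grains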;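 as to nuclei count: 100% = median nuclei count of all wells on the same plate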). The note with it: HUVEC TNFalpha-induced E-selectin immunofluorescence imaging, at 2 µM; inhibition: stronger effect = higher value; nuclei count: measured here: cell number, toxicity.
The target of test [4] is Voltage-gated potassium channel subunit beta-2 (Rattus norvegicus) (UniProt P62483). Briefly: inhibitors of rat Kvbeta2 reductase activity – biochemical, NADPH fluorescence, primary screen (AID 622;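 active = fluorescence slope higher than the sample average by over 3 SD, cut at about -0.22 in these data, passing the limit was not always enough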;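 also: slope of raw intensity against log time taken from 70 to 1610 s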). As to conditions: recombinant KvBeta, 4-cyanobenzaldehyde reduction, at 10 µM, stronger effect = higher value.
Chain of Voltage-gated potassium channel subunit beta-2 (Rattus norvegicus) (P62483 whole entry, looked up): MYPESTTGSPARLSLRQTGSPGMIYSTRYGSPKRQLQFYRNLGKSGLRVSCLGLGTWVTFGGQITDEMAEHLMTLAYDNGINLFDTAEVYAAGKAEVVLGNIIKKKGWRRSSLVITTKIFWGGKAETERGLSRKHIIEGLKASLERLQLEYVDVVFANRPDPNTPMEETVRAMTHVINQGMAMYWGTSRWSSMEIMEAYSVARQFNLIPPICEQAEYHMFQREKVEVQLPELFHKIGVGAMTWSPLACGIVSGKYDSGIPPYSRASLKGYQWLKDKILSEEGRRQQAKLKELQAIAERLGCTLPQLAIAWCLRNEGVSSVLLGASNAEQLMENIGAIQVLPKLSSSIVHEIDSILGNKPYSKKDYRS
The target is the same in test [5]. Briefly: enhancers of rat Kvbeta2 NADPH turnover – biochemical, NADPH fluorescence, primary screen (AID 623;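 active = NADPH fluorescence slope more negative than the mean of all samples by about 3 SD, 99.7% confidence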;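 also: fluorescence intensity change per second fitted from 20 to 320 s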). The note with it: Recombinant KvBeta, NADPH fluorescence decrease slope, 10 min; at 10 µM; stronger effect = lower value.
For test [6], the target named is Alpha-2C adrenergic receptor (Homo sapiens) (UniProt P18825). In words: compounds altering alpha2C-coupled GIRK flux – cell-based, HEK293 alpha2C/GIRK1/2, thallium flux, primary screen (AID 624;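 active = fluorescence slope after compound addition differing from the mean of all screened samples at 99.7% confidence, in either direction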;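 also: slope of fluorescence ratio to pre-addition baseline per second over 15 to 24 s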). As to conditions: thallium flux BTC fluorescence, at 10 µM, actives lie on both sides.
Chain of Alpha-2C adrenergic receptor (Homo sapiens) (P18825 whole entry, looked up): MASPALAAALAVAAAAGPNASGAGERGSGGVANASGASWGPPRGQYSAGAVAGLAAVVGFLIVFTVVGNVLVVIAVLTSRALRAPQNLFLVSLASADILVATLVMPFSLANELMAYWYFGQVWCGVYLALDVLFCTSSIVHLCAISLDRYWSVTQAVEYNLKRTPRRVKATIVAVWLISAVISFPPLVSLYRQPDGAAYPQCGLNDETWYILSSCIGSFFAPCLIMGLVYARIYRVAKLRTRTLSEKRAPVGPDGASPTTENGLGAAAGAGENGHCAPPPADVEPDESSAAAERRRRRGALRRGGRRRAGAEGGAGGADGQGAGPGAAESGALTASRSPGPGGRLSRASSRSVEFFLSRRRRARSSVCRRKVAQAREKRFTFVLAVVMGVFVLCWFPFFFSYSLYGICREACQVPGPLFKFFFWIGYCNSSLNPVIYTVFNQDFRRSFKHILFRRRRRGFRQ
Test [7] can be described thus: blockers of RIG-like receptor reporter activation – cell-based, Sendai virus stimulus, luciferase, 10K MLSCN set, TLR/RLR signaling modifier project, primary screen (AID 602276;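 active = inhibition at or above 50% at 10 µM; inactive = inhibition below 50%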;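 also: firefly luciferase from ISG56 promoter only with Renilla not read in this screen; 0% = Sendai virus plus DMSO and 100% = medium plus DMSO without virus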). The note with it: HEK293 RL24 IRF3 luciferase reporter, at 10 µM, stronger effect = higher value. (In general: A reporter such as luciferase makes a cellular process visible.)
A short description of test [8]: TLR3 IRF3 reporter activation blockers – cell-based, poly I:C stimulus, luciferase, 10K MLSCN set, primary screen (AID 602277;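 active = inhibition of the reporter signal at or above 50%; inactive = inhibition below 50%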). As to conditions: HEK293-TLR3 RL24 IRF3 luciferase reporter, at 10 µM, stronger effect = higher value.

As for `CCn1c(=O)cc(OCC(=O)NC2CCCCC2)c2ccccc21`, the cell count in test [1] was found to be 336. Also, the inhibition is 22.2% (inactive) in test [1], -15.3% (inactive) in test [3], 1.11% (inactive) in test [7] and 23.9% (inactive) in test [8]. In test [2], the inhibition of aggregation was -2.9% (inactive). Also, the values for the nuclei count in test [2] and in test [3] were 110% and 113%, respectively. Further, in test [4], the fluorescence slope is -0.263 (inactive). Besides, the NADPH fluorescence slope in test [5] is 1.1e-05 (inactive). The slope in test [6] is 0.00609 (inactive).

Take `CCOC(=O)C(NC(=O)c1ccc(OC)cc1)(N1CCOCC1)C(F)(F)F` (centres undefined): in test [1], the cell count came to 551. The inhibition in test [1] is -0.5% (inactive); in test [3], 29.4% (inactive); in test [7] it was -14.4% (inactive); in test [8] it was -22.3% (inactive). Besides, the inhibition of aggregation in test [2] is -14.5% (inactive). In addition, the nuclei count in test [2] amounted to 108%; in test [3] it was 88.9%. Further, the fluorescence slope in test [4] is -0.59 (inactive). Further, in test [5], the NADPH fluorescence slope was -4.2e-05 (inactive). The slope in test [6] was 0.00726 (inactive).

Take `Cc1ccc(-c2csc3ncn(-n4c(C)ccc4C)c(=O)c23)o1`: in test [1], the cell count was determined as 575. Besides, the inhibition was 6.1% (inactive) in test [1], 55.1% (active) in test [3], -15.1% (inactive) in test [7] and 12.5% (inactive) in test [8]. Moreover, the inhibition of aggregation in test [2] is -0.6% (inactive). For the same molecule, the values for the nuclei count in test [2] and in test [3] were 82.8% and 66.1%, respectively. Further, the fluorescence slope in test [4] was -0.468 (inactive). In test [5], the NADPH fluorescence slope is 3.1e-05 (inactive). Also, the slope in test [6] was 0.00663 (inactive).

In the case of `CCCNS(=O)(=O)c1ccc(OCC(=O)NCc2ccco2)cc1`, the cell count in test [1] amounted to 603. Also, the inhibition in test [1] was 11.7% (inactive); in test [3], -76.7% (inactive); in test [7], -6.02% (inactive); in test [8] it was -17.4% (inactive). Also, the inhibition of aggregation in test [2] is -6% (inactive). Also, the nuclei count in test [2] amounted to 110%; in test [3], 126%. Moreover, the fluorescence slope in test [4] was -0.478 (inactive). Besides, the NADPH fluorescence slope in test [5] was 8.5e-05 (inactive). Moreover, the slope in test [6] was 0.00584 (inactive).

Consider `c1ccc2c(Cn3ccnc3)c[nH]c2c1`, for which the cell count in test [1] came to 410. In addition, the inhibition in test [1] was 6.5% (inactive); in test [3], -12.3% (inactive); in test [7], 6.54% (inactive); in test [8] it was 38.9% (inactive). In test [2], the inhibition of aggregation is -17.6% (inactive). The nuclei count in test [2] is 90%; in test [3] it was 96.2%. In test [4], the fluorescence slope was -0.414 (inactive). The NADPH fluorescence slope in test [5] was -0.000163 (inactive). Further, the slope in test [6] was 0.00685 (inactive).

Turning to `CS(=O)(=O)N(CC(=O)NCCSCc1cccc(Cl)c1)c1ccc2c(c1)OCO2`, the cell count in test [1] was 233. In addition, the inhibition is -4.5% (inactive) in test [1], 32.5% (inactive) in test [3], -12% (inactive) in test [7] and 1.85% (inactive) in test [8]. The inhibition of aggregation in test [2] was 35.8% (active). In addition, the nuclei count came to 96.5% in test [2] and 71.4% in test [3]. Also, the fluorescence slope in test [4] was -0.528 (inactive). Further, the NADPH fluorescence slope in test [5] is -5.8e-05 (inactive). The slope in test [6] is 0.00685 (inactive).

Regarding `CCSc1oc(-c2cccs2)nc1S(=O)(=O)c1ccccc1`, the cell count in test [1] amounted to 690. For the same molecule, the inhibition is -6.7% (inactive) in test [1], -16.9% (inactive) in test [3], 14.5% (inactive) in test [7] and 34% (inactive) in test [8]. Moreover, the inhibition of aggregation in test [2] is -10.8% (inactive). For the same molecule, the figures for the nuclei count in test [2] and in test [3] were 101% and 104%, respectively. Also, in test [4], the fluorescence slope was -0.56 (inactive). For the same molecule, in test [5], the NADPH fluorescence slope was -3.1e-05 (inactive). In addition, the slope in test [6] is 0.00698 (inactive).

With `CCOC(=O)Nc1ccc2c(c1)N(C(=O)OCCN(C)C)c1ccccc1CC2`, the cell count in test [1] came to 425. Besides, the inhibition in test [1] was -7.7% (inactive); in test [3] it was -16.3% (inactive); in test [7] it was 6.83% (inactive); in test [8], 30.5% (inactive). Further, the inhibition of aggregation in test [2] was 25.6% (inactive). In addition, the nuclei count was 57.1% in test [2] and 75.4% in test [3]. Also, the fluorescence slope in test [4] was -0.563 (inactive). Moreover, in test [5], the NADPH fluorescence slope was -2.3e-05 (inactive). Also, the slope in test [6] was 0.00722 (inactive).

With `COc1ccc(-n2c(SCc3ccc(C#N)cc3)nnc2-c2ccccn2)cc1`, in test [1], the cell count was 692. Moreover, the inhibition is -5.8% (inactive) in test [1], -18.8% (inactive) in test [3], -1.12% (inactive) in test [7] and 11.2% (inactive) in test [8]. Moreover, the inhibition of aggregation in test [2] was -4.4% (inactive). In addition, the nuclei count was determined as 105% in test [2] and 118% in test [3]. In addition, the fluorescence slope in test [4] was -0.599 (inactive). Further, the NADPH fluorescence slope in test [5] was -3.8e-05 (inactive). The slope in test [6] was 0.00521 (inactive).

Take `O=C(CSc1nnc(CNC(=O)c2c(F)cccc2Cl)o1)c1ccccc1`: in test [1], the cell count worked out at 672. The inhibition is -19.6% (inactive) in test [1], -111% (inactive) in test [3], 3.28% (inactive) in test [7] and 18.3% (inactive) in test [8]. For the same molecule, in test [2], the inhibition of aggregation was 40.1% (active). Besides, the nuclei count is 100% in test [2] and 123% in test [3]. Besides, in test [4], the fluorescence slope was -0.406 (inactive). In addition, the NADPH fluorescence slope in test [5] was -5.2e-05 (inactive). Further, in test [6], the slope was 0.00534 (inactive).

In the case of `O=P(O)(CN1CCCCCC1)CN1CCCCCC1`, the cell count in test [1] was 575. The inhibition in test [1] was 13.9% (inactive); in test [3], 6% (inactive); in test [7], -7.54% (inactive); in test [8], 17.4% (inactive). In addition, the inhibition of aggregation in test [2] is -5.3% (inactive). Besides, the nuclei count in test [2] stood at 107%; in test [3], 112%. In addition, the fluorescence slope in test [4] is -0.484 (inactive). In addition, in test [5], the NADPH fluorescence slope is -5.2e-05 (inactive). The slope in test [6] is 0.0053 (inactive).

Regarding `CCSc1nnc(-c2cccs2)o1`, in test [1], the cell count amounted to 413. Also, the inhibition is -4.5% (inactive) in test [1], 21.6% (inactive) in test [3], -21.5% (inactive) in test [7] and -57.7% (inactive) in test [8]. For the same molecule, in test [2], the inhibition of aggregation was -4.3% (inactive). Further, the nuclei count stood at 110% in test [2] and 111% in test [3]. In addition, the fluorescence slope in test [4] was -0.369 (inactive). For the same molecule, in test [5], the NADPH fluorescence slope was -4.4e-05 (inactive). The slope in test [6] was 0.00573 (inactive).

`Cc1cc(NC(=O)CCC(=O)N(c2cccnc2)C(C(=O)NC2CCCC2)c2ccccc2F)no1` (centres undefined): the cell count in test [1] is 557. Moreover, the inhibition in test [1] is -9% (inactive); in test [3], -19.7% (inactive); in test [7], -5.41% (inactive); in test [8], -11% (inactive). In addition, the inhibition of aggregation in test [2] is 11.8% (inactive). Further, the figures for the nuclei count in test [2] and in test [3] were 107% and 116%, respectively. For the same molecule, in test [4], the fluorescence slope was -0.62 (inactive). Besides, the NADPH fluorescence slope in test [5] was -5.7e-06 (inactive). For the same molecule, the slope in test [6] is 0.00332 (inactive).

As to `Cc1cc(Cl)c(S(=O)(=O)Nc2ccc3c(c2)OCCO3)cc1OCC(N)=O`, the cell count in test [1] was found to be 526. In addition, the inhibition in test [1] is 1.8% (inactive); in test [3], -79.1% (inactive); in test [7], 32.8% (inactive); in test [8] it was 30.7% (inactive). Also, the inhibition of aggregation in test [2] was -7.1% (inactive). Further, the nuclei count in test [2] was 106%; in test [3] it was 113%. Besides, the fluorescence slope in test [4] is -0.516 (inactive). Further, the NADPH fluorescence slope in test [5] was 1.1e-05 (inactive). In addition, the slope in test [6] is 0.00485 (inactive).
